Data on seven compounds can be found in PubChem BioAssay AID504912 (The Scripps Research Institute Molecular Screening Center, 2011).

The other results are listed elsewhere or left out. Unmarked numbers belong to inactive results. How the calls were made is not given here.

A short description of this experiment: OPRM1-OPRD1 heterodimer inverse agonism – cell-based, luminescence, counter-screen for HTR5A inverse agonist project (AID 504912).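 Further: 0% = cells with DMSO and 100% = wells without cells.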 Particulars: U2OS counter-screen cells, complementation luminescence; at 9.3 µM; hits give high values.
Consider `Cc1noc(C)c1COc1cccc(C(=O)Nc2cccnc2)c1`, for which the inhibition (as a rule, the relative decrease from the control value, in per cent) was 3.69%.

`O=c1ccc2c(-c3ccccc3S(=O)(=O)O)c3ccc(O)c(O)c3oc-2c1O`: the inhibition was -10.2%.

Consider `CCOC(=O)NC(=O)C(=CNc1cccc(OC)c1)C(=O)NC(=O)OCC`, for which the inhibition is -172%.

In the case of `Cc1cc(C)n(-c2ccc(Cl)c(C(=O)O)n2)n1`, the inhibition is -60.3%.

As for `COc1ccc(-c2nnc(SC(C)C(=O)NC3CC3)o2)cc1` (configuration not stated), the inhibition was -19.6%.

Turning to `CCCCCCCCc1c(O)nc(-n2[nH]c(C)c(CCO)c2=O)[nH]c1=O`, the inhibition was -29.4%.

For `O=C(/C=C/c1ccc(Cl)c([N+](=O)[O-])c1)c1ccc(O)cc1`, the inhibition was -15.2%.
